PubChem BioAssay AID1159580 (chemical genetic matrix, 2015)
About 2,000 (36%) of roughly 5,500 compounds were called active. Another 18% or so got no clear call; they are omitted. Cut-off read from the data, not from the text of the source: active = normalized growth mostly below about 0.91 (no sharp cut-off); inconclusive = no clear call, values can overlap the other calls; inactive = mostly above about 0.92. The list shows a part of the results.

Experiment: chemical genetic growth profiling, strain panel (AID 1159580);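 note: tested at 20 µM; growth read once vehicle control cultures reached saturation at 30 °C; 1 = growth at the plate median or of vehicle wells; lower values mean less growth of the strain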
Settings: growth OD

Measured: normalized growth

C[C@@H]1CC(Cl)CC[C@H]1C(=O)OC(C)(C)C (some centres not stated)
inactive: S. cerevisiae deletion strains, locus YJR075W, strain HOC1, active compounds read low 0.964 | S. cerevisiae deletion strains, locus YKL009W, strain mrt4, active compounds read low 1 | S. cerevisiae deletion strains, locus YKL068W, active compounds read low 0.98 | S. cerevisiae deletion strains, locus YKL085W, strain MDH1 (second series), active compounds read low 0.977 | S. cerevisiae deletion strains, locus YKL085W, strain MDH1, active compounds read low 0.977 | S. cerevisiae deletion strains, locus YKL160W, strain elf1, active compounds read low 1.02 | S. cerevisiae deletion strains, locus YKL190W, strain CNB1, active compounds read low 0.981 | S. cerevisiae deletion strains, locus YKR001C, strain vps1, active compounds read low 1.01 | S. cerevisiae deletion strains, locus YKR026C, strain gcn3, active compounds read low 0.985 | S. cerevisiae deletion strains, locus YKR091W, strain srl3, active compounds read low 0.982 | S. cerevisiae deletion strains, locus YLL001W, strain dnm1, active compounds read low 0.979 | S. cerevisiae deletion strains, locus YLL026W, active compounds read low 0.983 | S. cerevisiae deletion strains, locus YLL041C, strain sdh2, active compounds read low 0.982 | S. cerevisiae deletion strains, locus YLR027C, strain aat2, active compounds read low 0.982 | S. cerevisiae deletion strains, locus YLR039C, strain RIC1, active compounds read low 1 | S. cerevisiae deletion strains, locus YLR058C, strain SHM2, active compounds read low 0.991 | S. cerevisiae deletion strains, locus YLR102C, strain apc9, active compounds read low 0.991 | S. cerevisiae deletion strains, locus YLR113W, strain HOG1, active compounds read low 0.999 | S. cerevisiae deletion strains, locus YLR221C, strain rsa3, active compounds read low 1.01 | S. cerevisiae deletion strains, locus YLR258W, strain gsy2, active compounds read low 0.97 | S. cerevisiae deletion strains, locus YLR262C, strain YPT6 (second series), active compounds read low 0.965 | S. cerevisiae deletion strains, locus YLR262C, strain YPT6, active compounds read low 0.957 | S. cerevisiae deletion strains, locus YLR268W, strain sec22, active compounds read low 0.976 | S. cerevisiae deletion strains, locus YLR320W, strain mms22, active compounds read low 0.954 | S. cerevisiae deletion strains, locus YLR330W, strain CHS5, active compounds read low 0.99 | S. cerevisiae deletion strains, locus YLR342W, strain FKS1 (second series), active compounds read low 1.05 | S. cerevisiae deletion strains, locus YLR342W, strain FKS1, active compounds read low 0.98 | S. cerevisiae deletion strains, locus YLR357W, strain rsc2, active compounds read low 0.985 | S. cerevisiae deletion strains, locus YLR370C, strain arc18, active compounds read low 0.991 | S. cerevisiae deletion strains, locus YLR371W, strain rom2, active compounds read low 1 | S. cerevisiae deletion strains, locus YLR384C, strain iki3, active compounds read low 0.982 | S. cerevisiae deletion strains, locus YLR418C, strain cdc73, active compounds read low 0.972 | S. cerevisiae deletion strains, locus YML016C, strain PPZ1, active compounds read low 0.992 | S. cerevisiae deletion strains, locus YML032C, strain rad52, active compounds read low 0.967 | S. cerevisiae deletion strains, locus YML120C, strain ndi1, active compounds read low 1 | S. cerevisiae deletion strains, locus YML124C, strain tub3, active compounds read low 0.983 | S. cerevisiae deletion strains, locus YMR058W, strain fet3, active compounds read low 0.976 | S. cerevisiae deletion strains, locus YMR078C, strain ctf18, active compounds read low 0.985 | S. cerevisiae deletion strains, locus YMR125W, strain sto1, active compounds read low 0.962 | S. cerevisiae deletion strains, locus YMR129W, active compounds read low 0.961 | S. cerevisiae deletion strains, locus YMR205C, strain PFK2, active compounds read low 0.928 | S. cerevisiae deletion strains, locus YMR223W, strain ubp8, active compounds read low 1.04 | S. cerevisiae deletion strains, locus YMR231W, strain pep5, active compounds read low 0.995 | S. cerevisiae deletion strains, locus YMR263W, strain SAP30, active compounds read low 0.976 | S. cerevisiae deletion strains, locus YMR307W, strain GAS1, active compounds read low 1 | S. cerevisiae deletion strains, locus YNL067W, strain RPL9B, active compounds read low 0.959 | S. cerevisiae deletion strains, locus YNL071W, strain lat1, active compounds read low 0.985 | S. cerevisiae deletion strains, locus YNL128W, strain TEP1, active compounds read low 0.971 | S. cerevisiae deletion strains, locus YNL153C, strain GIM3, active compounds read low 0.986 | S. cerevisiae deletion strains, locus YNL183C, strain NPR1, active compounds read low 0.948 | S. cerevisiae deletion strains, locus YNL209W, strain ssb2, active compounds read low 0.989 | S. cerevisiae deletion strains, locus YNL233W, strain BNI4, active compounds read low 0.997 | S. cerevisiae deletion strains, locus YNL248C, strain rpa49, active compounds read low 1.01 | S. cerevisiae deletion strains, locus YNL250W, strain rad50, active compounds read low 0.987 | S. cerevisiae deletion strains, locus YNL271C, strain bni1, active compounds read low 0.976 | S. cerevisiae deletion strains, locus YNL298W, strain CLA4, active compounds read low 0.979 | S. cerevisiae deletion strains, locus YNL307C, strain MCK1, active compounds read low 0.995 | S. cerevisiae deletion strains, locus YNL322C, strain KRE1 (second series), active compounds read low 0.996 | S. cerevisiae deletion strains, locus YNL322C, strain KRE1, active compounds read low 0.956 | S. cerevisiae deletion strains, locus YNR049C, strain mso1, active compounds read low 0.971 | S. cerevisiae deletion strains, locus YNR052C, strain pop2, active compounds read low 0.989 | S. cerevisiae deletion strains, locus YOL006C, strain TOP1, active compounds read low 0.991 | S. cerevisiae deletion strains, locus YOL012C, strain htz1 0.765 | S. cerevisiae deletion strains, locus YOL147C, strain pex11, active compounds read low 0.992 | S. cerevisiae deletion strains, locus YOR001W, strain rrp6, active compounds read low 1 | S. cerevisiae deletion strains, locus YOR061W, strain CKA2, active compounds read low 0.993 | S. cerevisiae deletion strains, locus YOR069W, strain VPS5, active compounds read low 0.989 | S. cerevisiae deletion strains, locus YOR070C, strain gyp1, active compounds read low 0.991 | S. cerevisiae deletion strains, locus YOR080W, strain dia2, active compounds read low 0.98 | S. cerevisiae deletion strains, locus YOR083W, strain WHI5, active compounds read low 1.04 | S. cerevisiae deletion strains, locus YOR106W, strain vam3, active compounds read low 1 | S. cerevisiae deletion strains, locus YOR136W, strain idh2, active compounds read low 0.996 | S. cerevisiae deletion strains, locus YOR144C, strain elg1, active compounds read low 0.991 | S. cerevisiae deletion strains, locus YOR184W, strain ser1, active compounds read low 0.935 | S. cerevisiae deletion strains, locus YOR231W, strain MKK1, active compounds read low 1.01 | S. cerevisiae deletion strains, locus YOR265W, strain rbl2, active compounds read low 0.986 | S. cerevisiae deletion strains, locus YOR270C, strain vph1, active compounds read low 0.928 | S. cerevisiae deletion strains, locus YOR290C, strain snf2, active compounds read low 0.92 | S. cerevisiae deletion strains, locus YOR316C, strain cot1, active compounds read low 0.969 | S. cerevisiae deletion strains, locus YPL051W, strain arl3, active compounds read low 1 | S. cerevisiae deletion strains, locus YPL055C, strain LGE1, active compounds read low 0.864 | S. cerevisiae deletion strains, locus YPL078C, strain atp4, active compounds read low 1 | S. cerevisiae deletion strains, locus YPL106C, strain sse1, active compounds read low 0.962 | S. cerevisiae deletion strains, locus YPL240C, strain hsp82, active compounds read low 0.982 | S. cerevisiae deletion strains, locus YPL241C, strain CIN2, active compounds read low 0.997 | S. cerevisiae deletion strains, locus YPL256C, strain CLN2, active compounds read low 1.01 | S. cerevisiae deletion strains, locus YPR119W, strain clb2, active compounds read low 0.977 | S. cerevisiae deletion strains, locus YPR141C, strain kar3, active compounds read low 0.979 | S. cerevisiae deletion strains, locus YPR163C, strain tif3, active compounds read low 0.992 | S. cerevisiae deletion strains, locus YPR167C, strain met16, active compounds read low 0.977 | S. cerevisiae deletion strains, strain wtn01, active compounds read low 0.977 | S. cerevisiae strains, strain wild type, active compounds read low 0.984
